The supplement of paper PMC11732987, “Enantioselective OTUD7B fragment discovery through chemoproteomics screening and high-throughput optimisation” (Communications Chemistry, 2025)

Assays:
Experiment in all cases: log2 ratio of Biotin-Ahx-Ub-VS probe labelling (fragment/DMSO); higher = less target engagement (more negative = stronger competition), active = hit call of the paper (q ≤ 0.05, log2 ratio ≤ -1)
Settings in all cases: compound concentration: 200 uM; treatment time: 3 h
USP9X = USP9X (UniProt Q93008)
Method in brief: (§1)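 Labelled DUBs from HEK293T lysate were NeutrAvidin-enriched, digested with LysC and trypsin, and run by diaPASEF LC-MS/MS. Before that, each 495 µg sample in Tris/CHAPS/IGEPAL buffer with protease inhibitors was treated in triplicate with fragment at 200 µM or vehicle for 3 h, then with Biotin-Ahx-Ub-VS at 0.5 µM final for 1 h. Values are average log2 ratios of fragment over vehicle by unpaired t-test, based on global-median-normalised Spectronaut label-free quantities from proteins with ≥2 unique peptides.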

UniProt O00487 = target: UniProt O00487
Sequence of UniProt O00487 (O00487 whole entry): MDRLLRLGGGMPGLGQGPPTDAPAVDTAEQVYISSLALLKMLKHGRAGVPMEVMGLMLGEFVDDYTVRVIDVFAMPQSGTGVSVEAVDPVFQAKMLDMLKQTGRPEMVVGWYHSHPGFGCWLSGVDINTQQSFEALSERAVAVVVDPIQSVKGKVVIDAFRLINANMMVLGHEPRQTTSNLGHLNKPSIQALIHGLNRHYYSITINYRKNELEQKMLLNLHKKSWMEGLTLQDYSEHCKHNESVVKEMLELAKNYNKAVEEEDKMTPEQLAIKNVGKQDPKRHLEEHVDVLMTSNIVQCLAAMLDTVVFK
Method in brief: as §1

UniProt O00507 = target: UniProt O00507
Sequence of UniProt O00507 (O00507 whole entry): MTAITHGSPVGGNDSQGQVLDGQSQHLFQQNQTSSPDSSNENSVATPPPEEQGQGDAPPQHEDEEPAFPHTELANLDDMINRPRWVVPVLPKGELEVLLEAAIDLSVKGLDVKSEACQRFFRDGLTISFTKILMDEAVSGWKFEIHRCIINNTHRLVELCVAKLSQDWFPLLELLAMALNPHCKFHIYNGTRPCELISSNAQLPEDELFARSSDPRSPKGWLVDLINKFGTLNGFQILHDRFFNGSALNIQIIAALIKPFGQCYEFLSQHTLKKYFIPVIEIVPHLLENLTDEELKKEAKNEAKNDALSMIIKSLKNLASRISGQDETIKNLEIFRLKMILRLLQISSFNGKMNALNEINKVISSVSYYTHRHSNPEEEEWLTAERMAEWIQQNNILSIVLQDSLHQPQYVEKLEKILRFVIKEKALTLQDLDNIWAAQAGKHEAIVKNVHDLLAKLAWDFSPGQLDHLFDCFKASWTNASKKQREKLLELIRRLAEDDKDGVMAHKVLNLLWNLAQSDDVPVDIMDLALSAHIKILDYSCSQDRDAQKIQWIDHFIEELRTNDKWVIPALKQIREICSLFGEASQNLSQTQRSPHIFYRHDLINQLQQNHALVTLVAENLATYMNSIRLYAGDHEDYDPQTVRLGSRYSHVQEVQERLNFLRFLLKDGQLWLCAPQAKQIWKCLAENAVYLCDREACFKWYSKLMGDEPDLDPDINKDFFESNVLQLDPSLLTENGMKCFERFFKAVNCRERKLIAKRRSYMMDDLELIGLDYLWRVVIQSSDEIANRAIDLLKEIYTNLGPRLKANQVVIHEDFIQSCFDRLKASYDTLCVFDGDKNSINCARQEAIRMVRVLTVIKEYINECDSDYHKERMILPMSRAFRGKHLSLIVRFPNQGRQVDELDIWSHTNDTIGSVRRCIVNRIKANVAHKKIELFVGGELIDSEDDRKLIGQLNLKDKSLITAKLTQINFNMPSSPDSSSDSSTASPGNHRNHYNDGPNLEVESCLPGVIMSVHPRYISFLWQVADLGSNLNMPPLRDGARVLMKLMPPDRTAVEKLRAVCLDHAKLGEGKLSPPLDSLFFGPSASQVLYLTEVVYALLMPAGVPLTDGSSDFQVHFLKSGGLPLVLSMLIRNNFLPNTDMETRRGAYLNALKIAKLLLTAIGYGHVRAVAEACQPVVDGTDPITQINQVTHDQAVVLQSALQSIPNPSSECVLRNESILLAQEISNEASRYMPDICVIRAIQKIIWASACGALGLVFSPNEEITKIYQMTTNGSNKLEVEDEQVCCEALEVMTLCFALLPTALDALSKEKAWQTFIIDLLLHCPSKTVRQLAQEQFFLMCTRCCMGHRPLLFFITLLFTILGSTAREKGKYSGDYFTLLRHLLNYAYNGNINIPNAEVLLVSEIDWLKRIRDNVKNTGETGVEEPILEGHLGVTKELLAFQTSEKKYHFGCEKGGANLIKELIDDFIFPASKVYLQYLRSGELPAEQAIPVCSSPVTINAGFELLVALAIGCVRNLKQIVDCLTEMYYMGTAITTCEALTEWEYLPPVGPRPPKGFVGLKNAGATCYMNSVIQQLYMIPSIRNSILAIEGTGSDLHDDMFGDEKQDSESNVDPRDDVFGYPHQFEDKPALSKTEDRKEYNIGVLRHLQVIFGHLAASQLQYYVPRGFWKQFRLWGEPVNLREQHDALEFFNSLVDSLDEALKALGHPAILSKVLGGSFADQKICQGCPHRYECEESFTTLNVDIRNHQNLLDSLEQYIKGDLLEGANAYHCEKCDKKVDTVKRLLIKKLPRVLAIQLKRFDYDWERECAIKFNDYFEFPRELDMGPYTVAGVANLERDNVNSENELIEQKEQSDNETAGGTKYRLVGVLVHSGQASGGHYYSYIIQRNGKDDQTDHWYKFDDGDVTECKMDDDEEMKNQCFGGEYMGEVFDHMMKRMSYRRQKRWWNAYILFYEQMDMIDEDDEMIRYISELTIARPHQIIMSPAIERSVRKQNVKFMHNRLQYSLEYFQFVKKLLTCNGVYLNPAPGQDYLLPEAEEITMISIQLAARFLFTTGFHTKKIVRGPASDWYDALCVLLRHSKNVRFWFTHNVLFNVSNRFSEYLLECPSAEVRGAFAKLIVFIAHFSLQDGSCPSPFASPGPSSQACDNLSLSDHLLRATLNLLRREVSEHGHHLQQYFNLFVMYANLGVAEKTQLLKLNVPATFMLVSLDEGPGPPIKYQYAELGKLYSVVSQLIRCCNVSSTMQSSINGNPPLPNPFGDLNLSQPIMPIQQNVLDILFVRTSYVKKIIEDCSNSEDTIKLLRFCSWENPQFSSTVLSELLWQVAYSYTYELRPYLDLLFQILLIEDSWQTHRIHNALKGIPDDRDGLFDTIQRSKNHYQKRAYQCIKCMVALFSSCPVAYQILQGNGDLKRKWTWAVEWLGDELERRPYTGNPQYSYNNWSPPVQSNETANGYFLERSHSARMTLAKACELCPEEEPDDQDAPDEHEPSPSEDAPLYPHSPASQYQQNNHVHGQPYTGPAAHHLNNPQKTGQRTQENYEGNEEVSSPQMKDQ
Method in brief: as §1

UniProt P51784 = target: UniProt P51784
Sequence of UniProt P51784 (P51784 whole entry): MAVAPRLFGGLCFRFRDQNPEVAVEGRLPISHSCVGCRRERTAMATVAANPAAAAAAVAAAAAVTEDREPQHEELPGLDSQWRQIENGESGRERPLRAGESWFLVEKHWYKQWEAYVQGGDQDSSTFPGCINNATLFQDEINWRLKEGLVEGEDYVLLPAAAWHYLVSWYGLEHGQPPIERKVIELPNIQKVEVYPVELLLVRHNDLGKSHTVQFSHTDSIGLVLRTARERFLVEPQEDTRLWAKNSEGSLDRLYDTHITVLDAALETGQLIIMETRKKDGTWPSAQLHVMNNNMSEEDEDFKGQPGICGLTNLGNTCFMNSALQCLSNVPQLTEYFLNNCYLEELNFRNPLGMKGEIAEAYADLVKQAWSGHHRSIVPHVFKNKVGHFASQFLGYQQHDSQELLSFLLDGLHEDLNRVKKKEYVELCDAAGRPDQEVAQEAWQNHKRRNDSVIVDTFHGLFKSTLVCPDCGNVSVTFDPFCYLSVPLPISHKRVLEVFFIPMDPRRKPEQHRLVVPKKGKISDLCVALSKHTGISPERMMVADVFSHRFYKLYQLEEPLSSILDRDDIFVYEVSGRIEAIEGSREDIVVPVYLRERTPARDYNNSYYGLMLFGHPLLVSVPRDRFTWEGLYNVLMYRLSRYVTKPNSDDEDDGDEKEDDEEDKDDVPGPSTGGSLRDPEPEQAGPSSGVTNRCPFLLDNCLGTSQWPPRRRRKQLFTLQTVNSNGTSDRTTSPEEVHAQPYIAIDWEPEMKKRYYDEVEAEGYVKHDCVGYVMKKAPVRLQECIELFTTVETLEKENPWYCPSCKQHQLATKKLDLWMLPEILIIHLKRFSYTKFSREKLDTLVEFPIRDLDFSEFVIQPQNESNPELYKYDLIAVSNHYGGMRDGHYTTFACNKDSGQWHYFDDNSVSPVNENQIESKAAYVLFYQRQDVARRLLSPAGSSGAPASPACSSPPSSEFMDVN
Method in brief: as §1

UniProt Q5T2D3 = target: T1, UniProt Q5T2D3
T1 sequence (whole entry): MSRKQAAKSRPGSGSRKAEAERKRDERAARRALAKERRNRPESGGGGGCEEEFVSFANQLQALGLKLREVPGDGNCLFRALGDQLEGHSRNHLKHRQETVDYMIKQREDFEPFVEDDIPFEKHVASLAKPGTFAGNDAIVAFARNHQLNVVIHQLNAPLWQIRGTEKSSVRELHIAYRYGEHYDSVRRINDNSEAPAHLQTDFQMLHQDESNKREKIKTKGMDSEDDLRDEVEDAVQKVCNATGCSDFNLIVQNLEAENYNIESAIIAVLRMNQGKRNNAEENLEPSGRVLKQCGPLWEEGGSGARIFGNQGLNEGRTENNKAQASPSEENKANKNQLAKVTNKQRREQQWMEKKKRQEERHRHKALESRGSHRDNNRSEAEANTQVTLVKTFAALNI
Method in brief: as §1

UniProt Q8TE49 = target: T2, UniProt Q8TE49
T2 sequence (whole entry): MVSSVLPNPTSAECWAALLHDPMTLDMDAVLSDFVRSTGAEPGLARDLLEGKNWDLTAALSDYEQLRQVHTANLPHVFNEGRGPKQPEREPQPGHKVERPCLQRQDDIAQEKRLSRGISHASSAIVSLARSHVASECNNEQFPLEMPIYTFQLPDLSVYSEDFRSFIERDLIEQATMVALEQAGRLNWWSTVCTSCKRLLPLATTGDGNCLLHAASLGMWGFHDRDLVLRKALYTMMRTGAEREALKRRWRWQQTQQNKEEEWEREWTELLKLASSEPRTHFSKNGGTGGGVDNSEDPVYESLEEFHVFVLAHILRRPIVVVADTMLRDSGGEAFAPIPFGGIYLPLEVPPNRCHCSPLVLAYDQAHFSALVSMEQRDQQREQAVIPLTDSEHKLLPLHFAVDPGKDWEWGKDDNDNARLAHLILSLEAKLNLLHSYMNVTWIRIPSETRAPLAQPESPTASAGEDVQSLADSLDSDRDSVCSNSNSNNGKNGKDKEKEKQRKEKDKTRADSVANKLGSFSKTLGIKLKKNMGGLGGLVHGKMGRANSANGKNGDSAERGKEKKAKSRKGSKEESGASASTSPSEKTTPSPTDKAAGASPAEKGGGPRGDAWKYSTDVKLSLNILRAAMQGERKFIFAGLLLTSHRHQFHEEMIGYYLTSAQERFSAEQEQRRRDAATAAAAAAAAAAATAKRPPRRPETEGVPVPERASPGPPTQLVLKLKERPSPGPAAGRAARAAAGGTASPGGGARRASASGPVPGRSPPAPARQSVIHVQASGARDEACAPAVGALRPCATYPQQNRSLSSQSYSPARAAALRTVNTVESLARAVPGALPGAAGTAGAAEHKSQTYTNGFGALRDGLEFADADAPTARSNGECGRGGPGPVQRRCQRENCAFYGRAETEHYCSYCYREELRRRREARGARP
Method in brief: as §1

UniProt Q9P2H5 = target: T3, UniProt Q9P2H5
T3 sequence (whole entry): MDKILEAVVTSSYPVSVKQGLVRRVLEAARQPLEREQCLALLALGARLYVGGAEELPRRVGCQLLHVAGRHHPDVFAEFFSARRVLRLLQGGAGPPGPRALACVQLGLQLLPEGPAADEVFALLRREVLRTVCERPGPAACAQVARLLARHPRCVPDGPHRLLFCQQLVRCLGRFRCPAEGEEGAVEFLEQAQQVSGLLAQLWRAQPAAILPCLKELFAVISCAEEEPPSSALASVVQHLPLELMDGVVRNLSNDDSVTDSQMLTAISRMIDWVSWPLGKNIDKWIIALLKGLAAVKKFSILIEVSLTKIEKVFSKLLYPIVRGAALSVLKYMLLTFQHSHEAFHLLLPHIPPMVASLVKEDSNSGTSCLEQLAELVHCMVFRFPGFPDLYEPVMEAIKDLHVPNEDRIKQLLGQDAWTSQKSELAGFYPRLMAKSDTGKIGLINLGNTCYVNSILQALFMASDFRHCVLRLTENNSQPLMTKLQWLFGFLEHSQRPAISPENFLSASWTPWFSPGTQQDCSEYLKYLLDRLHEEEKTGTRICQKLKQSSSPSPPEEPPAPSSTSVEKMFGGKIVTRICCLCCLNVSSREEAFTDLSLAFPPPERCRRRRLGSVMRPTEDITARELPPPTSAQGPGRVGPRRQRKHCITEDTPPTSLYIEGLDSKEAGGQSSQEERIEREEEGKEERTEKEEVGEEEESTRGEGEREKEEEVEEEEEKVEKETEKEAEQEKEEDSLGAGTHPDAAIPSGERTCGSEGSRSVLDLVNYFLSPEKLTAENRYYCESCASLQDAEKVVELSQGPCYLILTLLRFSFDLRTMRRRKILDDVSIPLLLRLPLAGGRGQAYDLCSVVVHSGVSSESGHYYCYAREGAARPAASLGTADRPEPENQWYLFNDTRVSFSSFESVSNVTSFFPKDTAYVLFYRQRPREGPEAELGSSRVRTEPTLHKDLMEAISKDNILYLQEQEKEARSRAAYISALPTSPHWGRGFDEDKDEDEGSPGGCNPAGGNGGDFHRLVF
Method in brief: as §1

UniProt Q9UGI0 = target: T4, UniProt Q9UGI0
T4 sequence (whole entry): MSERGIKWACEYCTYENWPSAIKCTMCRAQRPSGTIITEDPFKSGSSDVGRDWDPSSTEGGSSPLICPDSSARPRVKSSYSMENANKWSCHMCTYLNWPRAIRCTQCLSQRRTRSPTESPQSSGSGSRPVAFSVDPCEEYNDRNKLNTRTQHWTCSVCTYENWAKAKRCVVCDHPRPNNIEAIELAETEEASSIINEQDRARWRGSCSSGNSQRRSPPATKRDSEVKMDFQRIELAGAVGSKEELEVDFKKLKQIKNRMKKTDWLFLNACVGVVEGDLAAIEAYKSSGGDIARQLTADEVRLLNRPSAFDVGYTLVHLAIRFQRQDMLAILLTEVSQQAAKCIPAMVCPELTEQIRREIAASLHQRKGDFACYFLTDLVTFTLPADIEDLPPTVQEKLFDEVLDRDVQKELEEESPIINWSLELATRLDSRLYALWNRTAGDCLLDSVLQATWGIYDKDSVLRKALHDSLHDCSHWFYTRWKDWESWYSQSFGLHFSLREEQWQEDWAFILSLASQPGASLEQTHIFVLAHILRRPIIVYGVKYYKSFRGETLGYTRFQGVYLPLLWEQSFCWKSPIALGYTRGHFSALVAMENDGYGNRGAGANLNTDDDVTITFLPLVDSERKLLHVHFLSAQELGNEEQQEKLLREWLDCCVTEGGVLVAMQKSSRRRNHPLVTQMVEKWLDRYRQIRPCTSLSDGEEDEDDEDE
Method in brief: as §1

YOD1 = target: T5, YOD1 (UniProt Q5VVQ6)
T5 sequence (whole entry): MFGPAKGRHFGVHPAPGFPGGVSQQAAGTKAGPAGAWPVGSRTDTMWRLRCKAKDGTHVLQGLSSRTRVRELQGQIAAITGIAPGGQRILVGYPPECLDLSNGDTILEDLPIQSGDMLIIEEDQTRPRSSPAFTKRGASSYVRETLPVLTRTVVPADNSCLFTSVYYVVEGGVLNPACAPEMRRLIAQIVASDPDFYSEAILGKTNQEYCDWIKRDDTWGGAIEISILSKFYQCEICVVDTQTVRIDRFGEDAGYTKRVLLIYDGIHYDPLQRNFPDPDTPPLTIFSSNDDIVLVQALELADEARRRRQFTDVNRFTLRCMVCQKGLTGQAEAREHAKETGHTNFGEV
Method in brief: as §1

Measured: log2 ratio of Biotin-Ahx-Ub-VS probe labelling

CC(NC(=O)CCl)c1cnn(C2CC2)c1 (centres undefined)
inactive: USP9X -0.227 | UniProt O00487 -0.0263 | UniProt O00507 -0.607 | UniProt P51784 -0.127 | UniProt Q5T2D3 -0.192 | UniProt Q8TE49 -0.779 | UniProt Q9P2H5 -0.0606 | UniProt Q9UGI0 -0.311 | YOD1 -0.732
